# Screens (PubChem)
# KB-V1 cytotox: KB-V1 MDR subline cytotoxicity; KB-V1 MDR cells viability, CellTiter-Glo, 72 h; Potency, µM (top dose mostly 46.1 µM), most hits filed as cytotoxic; actives 3.4% (n = 400,000); note: potency is the fitted concentration of half-maximal effect; % is set by controls: 0 for no effect and ±100 for the full control effect; nearly all actives have a fitted effect of over 60% in size
#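 Cytotoxicity via CellTiter-Glo luminescence after 72 h compound exposure at 37 degrees C. Cells: drug-selected KB-V1 line, DMEM phenol-red free plus 10% FBS. Compounds tested at multiple concentrations; normalized data fitted to concentration-effect curves.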
# KB-3-1 tox: kills parental KB-3-1 adenocarcinoma cells; Potency, µM (highest dose often 46.1 µM), most hits filed as cytotoxic; actives 1.4% (n = 400,000); KB-3-1 viability, CellTiter-Glo ATP luminescence, 72 h; note: potency is the fitted concentration of half-maximal effect; % is set by controls: 0 for no effect and ±100 for the full control effect; nearly all actives have a fitted effect of over 60% in size
#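 Viability of parental KB-3-1 cells, measured by CellTiter-Glo luminescence, followed a 72 h incubation at 37 °C with pinned compounds in phenol-red-free DMEM containing 10% FBS.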
# SW480 rerep: DNA re-replication induction in SW480 cells; Potency, µM (highest dose often 46.1 µM), for the others: at the top dose re-replication activation, most hits filed as activators; actives 1.8% (n = 340,000); SW480 DNA re-replication, Hoechst DNA content imaging, 48 h; note: potency is the fitted concentration of half-maximal effect; % of control where 0% means no effect; nearly all actives have a fitted effect of over 55% in size
#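 Readout is total intensity of Hoechst-stained nuclei, excited at 405 nm and collected at 500-530 nm. Compound treatment lasted 48 hr at 37 C in 5% CO2 before staining.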
# MCF10A rerep: DNA re-replication induction in MCF 10a cells. actives 2.9% (n = 350,000). Potency, µM (doses to about 46.1 µM), for inactives: at the top dose activity, positive = re-replication, hits mostly activators. MCF 10A DNA re-replication, Hoechst nuclear intensity, 48 h; note: potency is the fitted concentration of half-maximal effect; % of control where 0% means no effect; nearly all actives have a fitted effect of over 50% in size
# IL-1B inflam inh: inhibitors of inflammasome signaling (IL-1 beta secretion) | THP-1 LPS/ATP IL-1B secretion, AlphaLISA, 16 h; hits give low values | activity change, % at 57.5 µM | actives 4.7% (n = 360,000); in the data active = activity change below about -50%; inconclusive = mostly about -30% to -49%; note: % is set by controls: 0 for no effect and ±100 for the full control effect
#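 Secreted IL-1B measured by AlphaLISA bead assay after 16 h compound exposure of THP-1 cells; compounds (final up to 57.5 uM) added 1 h before LPS (250 ng/mL) and ATP (1.25 mM) stimulation; lower signal means less secretion.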
# * hit, by the source's call; i = inactive; ? = inconclusive; . = no result given; [ ] = dose if it differs, or a comment. In the library only some 9.9% were active in any assay of this set; here they are far more common. Unless noted, calls come from the whole dose curve; as a rule, active = well fitted curve in the direction sought with a large enough effect; inconclusive = small, poorly fitted or top-dose-only effect, or another doubt; inactive = no such curve, though single readings can be large; an effect the other way counts as inactive or inconclusive.
SMILES,KB-V1 cytotox,KB-3-1 tox,SW480 rerep,MCF10A rerep,IL-1B inflam inh
O=C(Cn1ncc(N2CCCC2)c(Cl)c1=O)c1ccc(Cl)cc1,?,i,1%,-1%,-11
CC(=O)/C=C\c1cn(-c2ncc(C(F)(F)F)cc2Cl)c2ccccc12,?,21µM*,?,?,-81*
COC(=O)c1ccccc1S(=O)(=O)NNC(=O)c1nn(C)c(=O)c2ccccc12,i,i,-1%,1%,-11
Cc1cc(C)c(C(=O)CN2C(=O)NC3(CCCCCC3)C2=O)cc1C,i,?,-8%,?,-19
Cc1ccsc1CCN1C(=O)N(c2ccccc2)C(=O)C1CC(=O)Nc1ccc(F)cc1 (stereo not drawn),?,23µM*,.,.,.
CN(C)C(CNC(=O)c1cccc(S(=O)(=O)N2CCN(c3ccc(F)cc3)CC2)c1)c1ccccc1 (stereo not drawn),i,?,?,?,-74*
CC(C)CC(N)c1csc(Nc2ccccn2)n1 (stereo not drawn),i,i,.,.,-50*
COCCCN1CC(=O)N2C(c3cccc(OC)c3OC)c3[nH]c4ccccc4c3C[C@H]2C1=O (stereo partly drawn),i,i,-6%,-3%,-16
CCOc1ccc(C(=O)NC(=S)Nc2cccc(S(=O)(=O)NC3=NCCC3)c2)cc1,7.3µM*,2.3µM*,?,2.6µM*,0
O=S(=O)(c1ccccc1)N1N=C(c2cccs2)CC1c1ccc(F)cc1 (stereo not drawn),i,?,?,0%,-3
O=Nc1c(O)[nH]c2ccc(Cl)cc12,?,?,-3%,-16%,-72*
CCOCCCNC(=O)CN1C(=O)NC(Cc2c[nH]c3ccccc23)C1=O (stereo not drawn),i,i,-38%,3%,19
Cc1ccccc1CN1C(=O)c2ccccc2S(=O)(=O)c2ccc(C(=O)OCC3CCCO3)cc21 (stereo not drawn),i,i,.,.,.
Cc1ccc(CSCC(=O)N2CCCC2)cc1,i,i,-2%,?,9
CC(C)CNC(=O)c1ccccc1N(Cc1ccccc1)S(C)(=O)=O,i,i,12µM*,1%,-11
CCC1(c2ccc(F)cc2)NC(=O)N(CC(=O)NCc2ccccc2Cl)C1=O (stereo not drawn),?,i,3%,1%,-4
COc1ccc(-c2[nH]ncc2[C@@H]2C[C@H]3CN(Cc4ccccc4C)C(=O)[C@]34CCCN24)cc1,i,i,-101%,18%,-15
O=C(NCCSSCCNC(=O)c1ccccc1)c1ccccc1,?,?,?,?,-68*
CC(=O)N(Cc1ccc(F)cc1)C1=C(NCCc2ccccc2)C(=O)c2ccccc2C1=O,?,8.2µM*,6.3µM*,?,-79*
C=CCNc1nc(Cl)nc(NCc2ccco2)n1,i,i,-4%,-1%,6
O=C(O)C1CC=CCC1C(=O)N1CCN(c2nc(-c3ccccc3)c3ccccc3n2)CC1 (stereo not drawn),i,i,?,9.2µM*,-63*
O=C(O)c1ccc(/C=N/N2CCN(C3c4ccccc4-c4ccccc43)CC2)cc1,i,i,2%,8%,-15
COc1cc(C(=O)NS(=O)(=O)c2ccccc2C)ccc1Cc1cn(C)c2ccc(NC(=O)OC3CCCC3)cc12,.,.,1%,21µM*,.
COc1ccc(-c2cc(C(F)(F)F)nc(S(=O)(=O)CCCC(=O)Nc3cc(C)on3)n2)cc1OC,i,i,?,3.7µM*,-110*
COc1ccc(C(NC(C)=O)c2cc(Cl)c3cccnc3c2O)cc1OC (stereo not drawn),i,?,1.6µM*,?,116
SMILES,KB-V1 cytotox,KB-3-1 tox,SW480 rerep,MCF10A rerep,IL-1B inflam inh
O=C(COC(=O)c1cc(=O)[nH]c2ccccc12)NCCc1ccccc1,i,i,-2%,-7%,22
CC(=O)c1cc2cccc(OC3(C)CCN(Cc4ccc(-c5ccccn5)cc4)C3)c2o1 (stereo not drawn),i,i,.,.,-19
c1csc(C2=NNC(=NC3CCCCC3)SC2)c1,i,i,1%,0%,-13
Cc1ccc(-c2nc(NCc3cccnc3)c3ccccc3n2)cc1,i,i,1%,?,-76*
O=C(CN(Cc1ccccc1)S(=O)(=O)c1ccc2c(c1)OCCO2)Nc1ccc2c(c1)OCCO2,?,i,14%,?,-53*
COc1cccc(NC(=O)c2ccc(NC(=O)C3CC(=O)OC34CCCCC4)cc2)c1 (stereo not drawn),i,i,-4%,-1%,0
CCN(CC)S(=O)(=O)c1cccc(NC(=O)C2SC(=Nc3ccc(C)cc3C)C(C(=O)NCC3CCCO3)=C2N)c1 (stereo not drawn),21µM*,?,?,?,0
Cc1cnc(NC(=O)NCC2CCCC(CNC(=O)Nc3ncc(C)s3)C2)s1 (stereo not drawn),i,?,16%,?,-98*
Cc1nn(-c2ccccc2)c(Cl)c1/C=C1/C(=N)N2N=C(C(C)C)SC2=NC1=O,i,i,2%,10%,-2
O=C1N=C(N2CCOCC2)SC1=Cc1ccco1,?,?,-9%,-21%,-4
COc1ccccc1NS(=O)(=O)c1cc(NC(=O)c2ccccc2C)ccc1N1CCOCC1,8.2µM*,i,-8%,8%,-20
COc1cc(C2c3cc4c(cc3CC3COC(=O)N32)OCO4)cc(OC)c1OC (stereo not drawn),2.1µM*,0.73µM*,1.2µM*,1.3µM*,2
O=C(Cn1cc(C(F)(F)F)ccc1=O)NC1CCCC1,i,i,-2%,2%,3
Cc1cc(NC(=O)COc2ccccc2)cc(-c2nc3ccccc3o2)c1O,i,i,.,.,.
Cc1cc(Cl)ccc1NC(=O)C(=O)NCc1ccco1,i,i,.,.,.
CCN1CCN(Cc2ccc(C(=O)Nc3ccc(C)c(NCc4cnc(NC(=O)OC)cn4)c3)cc2C(F)(F)F)CC1,i,i,-5%[9.22 µM],6%,-16
CN(Cc1ccco1)c1ncnc2ccc(-c3ccc4c(ccn4C)c3)cc12,i,?,3.7µM*,?,.
Cc1cccc(Nc2nc(N3CCCCC3)nc(N3CCCCC3)n2)c1,i,i,9%,30%,-3
O=C(NCCCN1CCOCC1)c1ccc(Sc2ccccc2Cl)c([N+](=O)[O-])c1,13µM*,?,?,?,-52*
O=C(CSc1nnc(-c2cccnc2)s1)Nc1ccnc2ccccc12,1.6µM*,2.3µM*,-9%,1%,-3
